# Results published in the supplement of paper PMC12636033.
# ± gives the standard deviation of the averaged measurements. The full ranking holds about 33,000 sequences; the median of “E-score (rank enrichment, -0.5 to 0.5)” is about -0.0043, and the highest 2% start at about 0.24. Many of the other results were omitted from the sample, so the highest values are more common in it than they were.
# Test system: 2Sp-muMax20 (muMax20 with two 2,6-bis(methyl)pyridine Cys staples)
# Test: PBM 8-mer E-score (E-score (rank enrichment, -0.5 to 0.5)); higher = stronger preferential binding
# Description: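 Protein binding microarray (universal PBM chip covering all 10-mers in fixed probe flanks) with chemically synthesized human Max(13-93) bHLH-LZ analogs (not full-length Max) bearing noncanonical residues (hArg, Tha, Aib, Nle at 65) and aromatic Cys staples. Read-out per 8-mer (and its reverse complement): E-score (rank-based enrichment, -0.5 to 0.5) and Z-score of median probe intensity.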
row,Sequence,PBM 8-mer E-score
1,CATGTACC,-0.115 ± 0.026
2,GGGGAACA,0.124 ± 0.0046
3,AACATATA,0.269 ± 0.036
4,CTGGGCGC,0.0231 ± 0.038
5,AAAAGCTG,0.272 ± 0.0057
6,GTATCAAA,0.167 ± 0.037
7,CTTCTTTA,0.245 ± 0.01
8,CGGTTCCC,-0.179 ± 0.095
9,CACGGCTA,-0.249 ± 0.073
10,GTCAACTA,0.0356 ± 0.0025
11,AATCTGAT,0.057 ± 0.016
12,GTAACAAC,0.00768 ± 0.059
13,ATCTAACG,0.0512 ± 0.018
14,CATTCCTA,0.0858 ± 0.042
15,AATTAGTC,0.0516 ± 0.035
16,CATGAGCA,-0.0267 ± 0.017
17,GCCACTTA,0.0747 ± 0.039
18,AATGCGTA,0.186 ± 0.021
19,AACGCGTT,0.0704 ± 0.016
20,GCGATGGA,-0.138 ± 0.0024
21,GTTATAAA,0.154 ± 0.051
22,CTTCGAGA,-0.0158 ± 0.028
23,CTTAAATA,0.139 ± 0.098
24,CCGCCCCA,0.344 ± 0.054
25,AGATTGCA,0.0232 ± 0.053

row,Sequence,PBM 8-mer E-score
1,GCCCACCC,0.417 ± 0.02
2,AGAGTCGC,0.0183 ± 0.052
3,ACATATAT,0.309 ± 0.061
4,AGTATACA,0.218 ± 0.026
5,CGTACGAA,0.19 ± 0.0087
6,CTATTCAA,0.266 ± 0.08
7,CCCAGGTA,-0.0104 ± 0.052
8,ATCACTTG,0.101 ± 0.072
9,CCACGTTC,-0.0572 ± 0.027
10,CTGCTCGC,-0.104 ± 0.0046
11,ATAGTAAA,0.274 ± 0.033
12,GATTACGA,0.0561 ± 0.094
13,CATGCGAC,0.308 ± 0.019
14,AAGCTGAT,0.294 ± 0.012
15,ATAACGTC,0.138 ± 0.029
16,CAGAGATC,-0.137 ± 0.014
17,CATTAATA,0.201 ± 0.014
18,ATGGGCAG,0.0154 ± 0.02
19,TATCGACA,-0.0261 ± 0.032
20,ACCATGTG,0.262 ± 0.03
21,TGTGCACA,0.0196 ± 0.045
22,GTAATTTA,0.0251 ± 0.0029
23,GACTAGCA,0.102 ± 0.099
24,CCTATATC,-0.0131 ± 0.064
25,AACCCATG,0.139 ± 0.032

row,Sequence,PBM 8-mer E-score
1,GATAATCC,-0.0127 ± 0.051
2,ATTTCAAA,0.0933 ± 0.0025
3,CGACATCG,-0.164 ± 0.033
4,ACTGCTGC,0.0474 ± 0.025
5,ACGTGCAA,0.212 ± 0.029
6,CCCGACTC,-0.0283 ± 0.023
7,CATTCTAA,0.00098 ± 0.075
8,AACCCCGA,0.0376 ± 0.019
9,ATGCGCCG,-0.102 ± 0.045
10,ATAATACG,0.177 ± 0.032
11,AATCGCAG,0.142 ± 0.046
12,CGTAATAG,0.118 ± 0.1
13,ATAATTAC,0.297 ± 0.044
14,AGGGCGAG,0.00325 ± 0.014
15,ATACGCAG,0.0458 ± 0.043
16,CGCCCTAC,-0.00866 ± 0.015
17,AAGCTGAA,0.104 ± 0.047
18,CAAGGAGA,-0.133 ± 0.073
19,ACCATGTA,0.0783 ± 0.049
20,ACGAAGAA,0.16 ± 0.06
21,CGGGTCCC,-0.36 ± 0.051
22,TATAATCA,0.248 ± 0.026
23,AGGCACTC,-0.155 ± 0.0063
24,TCGCCCAA,0.0937 ± 0.081
25,GATGTTTA,0.0541 ± 0.02

row,Sequence,PBM 8-mer E-score
1,GTAAATAC,0.0558 ± 0.018
2,GAAAGATA,0.0861 ± 0.022
3,ATAAAAAT,0.16 ± 0.044
4,ACCCCGGC,-0.00709 ± 0.083
5,TCACCCCA,0.276 ± 0.021
6,AAGCTTAC,0.084 ± 0.0037
7,AACTTCAA,0.0284 ± 0.018
8,CTCTCAGA,-0.148 ± 0.12
9,ATGGAGGG,0.168 ± 0.038
10,AGCGTTAA,0.0977 ± 0.058
11,ACATGTAT,0.277 ± 0.0074
12,GGGGCAAA,0.0419 ± 0.059
13,GAAATCAA,0.0712 ± 0.019
14,GCACAACA,0.245 ± 0.044
15,ACCAATCA,-0.0682 ± 0.088
16,ATGTAATC,0.236 ± 0.023
17,ATGTAAAT,0.159 ± 0.029
18,ATACATTG,0.106 ± 0.029
19,ACGAACTA,-0.0202 ± 0.1
20,CATCGTGA,-0.256 ± 0.15
21,AACACACG,0.0266 ± 0.031
22,CAATAATC,0.0969 ± 0.081
23,ATCCTCGG,-0.136 ± 0.022
24,GATCATGA,0.139 ± 0.016
25,ATAAGTTA,0.236 ± 0.025

row,Sequence,PBM 8-mer E-score
1,ATTGTAGG,0.163 ± 0.04
2,ATAAATTA,0.303 ± 0.049
3,AAAGCTGG,0.0243 ± 0.073
4,ACGCATAA,0.164 ± 0.07
5,AATCCCGG,-0.104 ± 0.0059
6,AGTAGGAG,-0.0281 ± 0.053
7,AATAAAAA,0.258 ± 0.0034
8,AAACAATA,0.101 ± 0.046
9,ATTCATTA,0.176 ± 0.007
10,GAATCATC,-0.0799 ± 0.064
11,ATACTACC,0.147 ± 0.029
12,ATGCATCA,0.347 ± 0.046
13,GGTTGGCA,-0.0827 ± 0.032
14,CATTCGAC,-0.0616 ± 0.11
15,ATGCGTAC,0.00487 ± 0.0049
16,CAACTTGC,-0.157 ± 0.011
17,TGTACAAA,0.244 ± 0.054
18,AACTAGCT,-0.0509 ± 0.098
19,CACCTCCG,-0.0614 ± 0.051
20,AATGCGTC,-0.0127 ± 0.03
21,GTGCAGTA,0.106 ± 0.039
22,CAAAGGGG,0.00961 ± 0.03
23,AAGATCTT,0.322 ± 0.058
24,ATACAGTC,0.0481 ± 0.076
25,AAATCCCG,0.1036 ± 0.0009

row,Sequence,PBM 8-mer E-score
1,AATATAAG,0.249 ± 0.07
2,ACGCACAA,0.0234 ± 0.071
3,AAACAGAA,0.168 ± 0.015
4,AAGGGGCT,0.271 ± 0.019
5,CGGGTACC,-0.168 ± 0.059
6,GACGTGGC,0.0114 ± 0.026
7,AAATCCAA,0.0276 ± 0.05
8,ATGTAAAA,0.274 ± 0.016
9,TTATTAAA,0.166 ± 0.054
10,CCCCTCCG,-0.0068 ± 0.12
11,CTAACACA,0.0336 ± 0.063
12,AATACAGA,0.00182 ± 0.094
13,GGGATAAA,0.0538 ± 0.03
14,AAGGTGAT,0.157 ± 0.033
15,AATTGATC,0.0176 ± 0.058
16,AGCTGGGA,-0.08 ± 0.019
17,TATAAATA,0.203 ± 0.1
18,CCAGAGAC,-0.05 ± 0.076
19,ATCCAGTG,-0.0872 ± 0.065
20,CGTATGCC,-0.0525 ± 0.034
21,GATGTATA,0.107 ± 0.023
22,AGTGGGTA,0.166 ± 0.0072
23,GATACCTA,0.155 ± 0.013
24,GGATTGCC,-0.202 ± 0.012
25,GTATAAAA,0.278 ± 0.035

row,Sequence,PBM 8-mer E-score
1,TAAATGTA,0.281 ± 0.054
2,CCCCACCC,0.23 ± 0.1
3,CCAAGGTA,-0.122 ± 0.08
4,CACATGTA,0.312 ± 0.02
5,TACGTGCA,0.105 ± 0.013
6,GAAAATGC,0.127 ± 0.028
7,ATGTATTA,0.21 ± 0.014
8,ATACTAGC,0.117 ± 0.075
9,GTACTGAA,0.149 ± 0.041
10,GTTCTTTA,0.000435 ± 0.15
11,ACTGGCGC,0.0318 ± 0.075
12,AAATTCTT,0.0344 ± 0.11
13,AGTAATAG,0.254 ± 0.02
14,ATAAAGCG,0.0648 ± 0.005
15,ACTTAATA,0.156 ± 0.042
16,CTCTTCAC,0.129 ± 0.00049
17,AAGACTAA,0.0726 ± 0.081
18,CAGTCTAG,-0.117 ± 0.05
19,ATTAATTA,0.312 ± 0.065
20,ACAGATGT,0.0497 ± 0.021
21,CAAAGGCC,0.0557 ± 0.1
22,AAAACATG,0.24 ± 0.078
